A selection: hits, their analogues and other compounds. The true share with any hit is near 8.9%.
MCF10A rerep = induces DNA re-replication in MCF 10a normal breast cells. MCF 10A DNA re-replication, Hoechst nuclear intensity, 48 h. Potency, µM (highest dose often 46.1 µM), hits mostly activators. actives 2.9% (n = 350,000). AID 624296; note: nearly all actives have a fitted effect of over 50% in size
SW480 rereplic = DNA re-replication induction in SW480 cells; SW480 DNA re-replication, Hoechst DNA content imaging, 48 h; Potency, µM (series often up to 46.1 µM), most hits filed as activators; actives 1.8% (n = 340,000); AID 624297; note: nearly all actives have a fitted effect of over 55% in size
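Treated cells incubate 48 hr (37 C, 5% CO2), are stained 40 min with Hoechst, and nuclear fluorescence is enumerated; a rise in nuclei with high DNA signal marks re-replication.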
DRD3 antagonist = antagonists of human D3 dopamine receptor | P35462 | D3R cells, DiscoveRx beta-arrestin luminescence, antagonist mode; stronger effect = lower value | max response, negative = inhibition, % | actives 2.5% (n = 360,000) | AID 652054; in the data active = max response below about -50%; inconclusive = no clear call, values can overlap the other calls
Target sequence (P35462 whole entry, looked up): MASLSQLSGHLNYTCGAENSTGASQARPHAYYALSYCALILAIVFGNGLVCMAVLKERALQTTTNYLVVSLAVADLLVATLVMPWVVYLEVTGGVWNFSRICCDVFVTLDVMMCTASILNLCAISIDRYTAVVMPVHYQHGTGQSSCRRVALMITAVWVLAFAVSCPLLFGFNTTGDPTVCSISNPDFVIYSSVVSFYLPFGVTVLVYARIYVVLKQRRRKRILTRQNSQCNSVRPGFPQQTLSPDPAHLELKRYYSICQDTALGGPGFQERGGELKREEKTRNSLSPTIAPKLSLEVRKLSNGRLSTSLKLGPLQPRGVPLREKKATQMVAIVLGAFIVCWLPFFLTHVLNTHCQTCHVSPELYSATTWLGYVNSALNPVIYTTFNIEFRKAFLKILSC
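Cells expressing the human receptor were seeded at 1500 cells/well, incubated overnight at 37 degrees C in 5% CO2, then exposed to library compounds with dopamine controls for 90 minutes at 37 degrees C before luminescent detection.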
KB-V1 MDR tox = kills drug-selected multidrug resistant KB-V1 cells | actives 3.4% (n = 400,000) | KB-V1 MDR cells viability, CellTiter-Glo, 72 h | Potency, µM (top dose mostly 46.1 µM), hits mostly cytotoxic; note: nearly all actives have a fitted effect of over 60% in size
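Readout: CellTiter-Glo luminescence, 10 min after addition. Cells: KB-V1 MDR subline, 72 h at 37 degrees C with compound. Analysis: corrected, normalized data fitted to concentration-effect curves.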
DRD3 agonist = agonists of human D3 dopamine receptor. P35462. D3R DiscoveRx beta-arrestin cells, luminescence, 90 min. max activation, %. actives 0.58% (n = 410,000). AID 652048; in the data active = max activation above about 30%
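Cells at 1500/well, incubated overnight, then treated with pinned compounds (dopamine as control) for 90 min at 37 degrees C. DiscoveRx reagent added for 30 - 60 minutes at room temperature; luminescence read.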
KB-3-1 tox = KB-3-1 parental cell cytotoxicity. KB-3-1 viability, CellTiter-Glo ATP luminescence, 72 h. Potency, µM (highest dose often 46.1 µM), hits mostly cytotoxic. actives 1.4% (n = 400,000); note: nearly all actives have a fitted effect of over 60% in size
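Using CellTiter-Glo luminescence, growth of non-resistant KB-3-1 adenocarcinoma cells is assessed 72 h after pin-tool compound addition at 37 °C. Normalized responses across the concentration series yield fitted curves.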
A number is an active result; i = inactive; ? = inconclusive; nt = no result given; [ ] = dose if it differs, or a comment. Unless noted, calls come from the whole dose curve; as a rule, active = well fitted curve in the direction sought with a large enough effect; inconclusive = small, poorly fitted or top-dose-only effect, or another doubt; inactive = no such curve, though single readings can be large; an effect the other way counts as inactive or inconclusive.

SMILES | MCF10A rerep | SW480 rereplic | DRD3 antagonist | KB-V1 MDR tox | DRD3 agonist | KB-3-1 tox
C#Cc1ccc([C@H]2C=C(C(=O)N3CCN(Cc4ccc5c(c4)OCO5)CC3)O[C@@H](OCc3ccc(CO)cc3)C2)cc1 | 26µM | ? | i | i | i | i
O=C(N/N=C/c1ccc([N+](=O)[O-])s1)c1ccccc1Br | i | 10.3µM | i | ? | i | i
CCN(CC)C(=O)c1ccc2c3c(cccc13)C(=O)N(CCc1ccc(OC)c(OC)c1)C2=O | ? | i | i | 7.3µM | i | ?
COc1ccc(C(CNC(=O)c2cccc(N(C)C)c2)N2CCCC2)cc1 (stereo not drawn) | i[0.0737 µM] | ? | i | i | i | i
Clc1ccc2c(c1)-c1ccccc1C1=NCCN12 | nt | nt | i | 8.2µM | i | 10.3µM
Cc1ccc(-c2nc3c(c(=O)c4ccccc4n3C)c(=O)n2Cc2ccco2)cc1 | i | 18µM | i | i | i | i
CCOc1ccc2nc(SCC(=O)NC3CCCCC3)[nH]c2c1 | i | i | i | 16µM | i | i
CCOC(=O)C[n+]1cccc(Br)c1 | nt | nt | nt | i | nt | i
O=C(C=Cc1ccccc1Cl)c1ccccc1 | ? | ? | i | i | i | i
Cc1[nH]c2ccc(C(=O)NCCCN3CCCCC3)cc2c1C | i | i | ? | ? | i | i
CN(C)c1ccc(/C=C2\C=Cc3ccccc32)cc1[N+](=O)[O-] | nt | nt | nt | i | nt | i
Cn1cc(S(=O)(=O)c2ccc(Cl)cc2)c(=O)c2cc(F)c(N3CCOCC3)cc21 | nt | nt | nt | i | i | i
Cc1ccc2c(/C=C/c3ccc(N(C)C)cc3)ccnc2c1 | nt | nt | nt | ? | nt | i
Cc1cccc(NC(=O)C2CCCN(S(=O)(=O)c3c(C)n[nH]c3C)C2)c1 (stereo not drawn) | nt | nt | nt | i | i | i
O=C(OCC(=O)N1CCCCC1)c1cc(=O)[nH]c2ccccc12 | i | i | i | i | i | i
CCOc1ccc(/C=N/Nc2ccc(Cl)nn2)c(O)c1 | ? | 0.18µM | i | ? | i | ?
Cc1ccc(NC(=O)c2ccc([N+](=O)[O-])o2)cc1C | 9.2µM | ? | i | i | i | 18µM
COc1ccc(CN(C)c2ncnc3sccc23)c(OC)c1OC | ? | ? | i | 4.61µM | i | 8.2µM
O=C(CCc1ccccc1)Nc1ccc(F)c([N+](=O)[O-])c1 | i | i | i | i | i | i
CNC(=S)N/N=C1\C(=O)c2cccc3cccc1c23 | 10µM | ? | -55 | ? | i | ?
O=C(Nc1cc(Cl)cc(Cl)c1)c1ccc(F)c(S(=O)(=O)N2CCCCCC2)c1 | nt | nt | nt | nt | i | nt
CCCCN(C)C(=O)Cn1c(SCC(=O)Nc2ccc(C)c(C)c2)nc2ccccc21 | nt | nt | nt | i | i | i
Cc1cc(OC2CCCCC2)nc(NCc2ccccc2)n1 | i | i | i | i | i | i
O=C(CNC(=O)c1cccc(F)c1)N/N=C/c1ccc([N+](=O)[O-])s1 | ? | 18.4µM | i | i | i | i
c1ccc2c(c1)oc1c(NCCN3CCOCC3)ncnc12 | i | i | i | 23µM | i | i
SMILES | MCF10A rerep | SW480 rereplic | DRD3 antagonist | KB-V1 MDR tox | DRD3 agonist | KB-3-1 tox
Cc1nc2sc(C(N)=O)c(N)c2c(-c2ccc(Br)cc2)c1C(=O)Nc1ccc(Cl)cc1 | nt | nt | nt | ? | i | i
CSCCC(NC(=O)c1cccc(S(=O)(=O)N2CCN(C(C)=O)CC2)c1)c1nc2ccccc2[nH]1 (stereo not drawn) | i | i | i | ? | i | i
CCOC(=O)Nc1cccc(OCC(=O)Nc2ccccc2OC)c1 | i | i | i | 21µM | i | i
CCCCN(C)S(=O)(=O)c1ccc(C(=O)Nc2nnc(-c3ccco3)o2)cc1 | ? | 13µM | i | ? | i | ?
O=C(Nc1cccc(NC(=O)c2ccccc2Cl)c1)c1ccc([N+](=O)[O-])o1 | 3.66µM | ? | i | ? | i | ?
CCCCN(CC)CCNc1ncnc2onc(-c3ccc(Cl)cc3)c12 | nt | nt | nt | i | i | i
CCc1c(C)sc2c1CCN(Cc1cccc(OC)c1)C2c1ccccc1 (stereo not drawn) | nt | nt | nt | i | i | ?
CCOC(=O)c1ccc(NCc2ccc3c(c2)OCO3)cc1 | ? | ? | i | 21µM | i | i
COc1cc(/C=N/NC(=O)Nc2cccc3nsnc23)cc(OC)c1OC | 3.3µM | ? | i | i | i | i

Screening data deposited in PubChem by National Center for Advancing Translational Sciences (NCATS).
